Each structure is given as a SMILES string. A number with no mark means an inactive call. Records with an inconclusive call do not appear. Activity calls are given as the source filed them. Unless noted, the call rests on the fitted dose curve; in most records, active means well fitted curve in the direction sought with a large enough effect in the repeat runs; inconclusive means weak or mixed curves; inactive means no such curve, though single readings can be large; an effect the other way counts as inactive or inconclusive.

Assay [1] in a line: A CellTox Green Cytotoxicity Assay to monitor cytotoxicity in HepG2 cells - 16 hour (AID 1224876). Further: nearly all actives have a fitted effect of over 45% in size. Further: potency means the concentration at half of the fitted maximal effect. In a few lines:
(§1)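 Nonlytic assay: viable cells exclude the dye, so fluorescence scales with cell death. HepG2 at 600 cells/well, compounds added after 5 h, signal read across 40 h.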

The nature of assay [2]: qHTS RealTime-Glo MT Cell Viability Assay in HepG2 cells - 32 hour (AID 1224877). Further: nearly all actives have a fitted effect of over 55% in size. In a few lines: (§2)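 Cells + NanoLuc/prosubstrate dispensed (600 cells/well) → 5 h at 37 C/5% CO2 → compounds in DMSO transferred → 40 h incubation at 37 C, luminescence read at 0, 8, 16, 24, 32, 40 h.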
Assay [3] is described as follows: A CellTox Green Cytotoxicity Assay to monitor cytotoxicity in HepG2 cells - 24 hour (AID 1224878). Further: nearly all actives have a fitted effect of over 45% in size. Further: potency means the concentration at half of the fitted maximal effect. The method, boiled down:
as §1

The nature of assay [4]: qHTS RealTime-Glo MT Cell Viability Assay in HEK293 cells - 0 hour (AID 1224880). Further: top concentration of the series differs between compounds; nearly all actives have a fitted effect of over 45% in size. In a few lines: (§3)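 Tox21 screen in HEK293 using RealTime-Glo MT chemistry, with cells and reagent co-dispensed. Luminescence proportional to viable cell number was captured at intervals during 40 h compound exposure at 37 C.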
Assay [5] is described as follows: A CellTox Green Cytotoxicity Assay to monitor cytotoxicity in HEK293 cells - 32 hour (AID 1224881). Further: nearly all actives have a fitted effect of over 40% in size. The method, boiled down:
(§4)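 Seeding of HEK293 cells together with cytotoxicity dye preceded a 5 h incubation at 37 C/5% CO2. Test compounds in DMSO were then added and fluorescence monitored across 40 h.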

A short description of assay [6]: A CellTox Green Cytotoxicity Assay to monitor cytotoxicity in HepG2 cells - 0 hour (AID 1224882). Further: nearly all actives have a fitted effect of over 35% in size. In a few lines:
as §1

Assay [7] can be described thus: A CellTox Green Cytotoxicity Assay to monitor cytotoxicity in HepG2 cells - 32 hour (AID 1224883). Further: nearly all actives have a fitted effect of over 50% in size. The method, boiled down:
as §1

Assay [8] in a line: A CellTox Green Cytotoxicity Assay to monitor cytotoxicity in HEK293 cells - 8 hour (AID 1224884). Further: nearly all actives have a fitted effect of over 35% in size. The method, boiled down:
as §4

A short description of assay [9]: qHTS RealTime-Glo MT Cell Viability Assay in HepG2 cells - 16 hour (AID 1224885). Further: nearly all actives have a fitted effect of over 50% in size. In a few lines: as §2
Assay [10] is described as follows: qHTS RealTime-Glo MT Cell Viability Assay in HEK293 cells - 24 hour (AID 1224886). Further: top concentration of the series differs between compounds; nearly all actives have a fitted effect of over 50% in size. The method, boiled down:
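Tox21 10K qHTS, HEK293, 600 cells/well, RealTime-Glo reagent co-dispensed with cells; 5 h preincubation, compound by pintool, 37 C, luminescence at 0–40 h.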

The nature of assay [11]: qHTS RealTime-Glo MT Cell Viability Assay in HEK293 cells - 8 hour (AID 1224887). Further: top concentration of the series differs between compounds; nearly all actives have a fitted effect of over 50% in size. The method, boiled down: as §3
The nature of assay [12]: A CellTox Green Cytotoxicity Assay to monitor cytotoxicity in HEK293 cells - 16 hour (AID 1224888). Further: nearly all actives have a fitted effect of over 35% in size. The method, boiled down: as §4
Assay [13] is described as follows: qHTS RealTime-Glo MT Cell Viability Assay in HepG2 cells - 0 hour (AID 1224889). Further: nearly all actives have a fitted effect of over 50% in size. The method, boiled down:
as §2

Assay [14] can be described thus: A CellTox Green Cytotoxicity Assay to monitor cytotoxicity in HepG2 cells - 8 hour (AID 1224890). Further: nearly all actives have a fitted effect of over 45% in size. Further: potency means the concentration at half of the fitted maximal effect. The method, boiled down: as §1
A short description of assay [15]: qHTS assay to identify small molecule antagonists of the estrogen receptor alpha (ER-alpha) signaling pathway using the BG1 cell line in the presence of 0.1 nM 17-beta-estradiol - cell viability counter screen (AID 1259241). Further: nearly all actives have a fitted effect of over 40% in size. The method, boiled down: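 Cells were plated and left 24 hr, compounds in DMSO were pinned in, 17beta-estradiol was added to 0.1 nM final, and after 22 hr CellTiter-Fluor reagent was added for 30 min before fluorescence was read.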

A short description of assay [16]: qHTS assay to identify small molecule antagonists of the androgen receptor (AR) signaling pathway using the MDA cell line in the presence of 0.5 nM R1881 - cell viability counter screen (AID 1259242). Further: nearly all actives have a fitted effect of over 45% in size. In a few lines:
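R1881 at 0.5 nM final stimulated MDA-kb2 cells during 16 hr compound treatment at 37C. Cytotoxicity read: CellTiter-Fluor fluorescence after 30 min.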

A short description of assay [17]: A CellTox Green Cytotoxicity Assay to monitor cytotoxicity in HepG2 cells - 40 hour (AID 1224879). Further: nearly all actives have a fitted effect of over 40% in size. Further: potency means the concentration at half of the fitted maximal effect. The method, boiled down: as §1
Assay [18] addresses Estrogen receptor (Homo sapiens) (UniProt P03372). As to the kind of experiment: qHTS assay to identify small molecule antagonists of the estrogen receptor alpha (ER-alpha) signaling pathway using the BG1 cell line in the presence of 0.1 nM 17-beta-estradiol (AID 1259244). Further: nearly all actives have a fitted effect of over 50% in size. In a few lines: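 VM7Luc4E2; 4xERE-luciferase; 0.1 nM E2 final; 22 h co-incubation, 37C; ONE-Glo luminescence after 30 min at room temperature.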

Assay [19] is described as follows: qHTS assay to identify small molecule phospholipidosis (PLD) inducers (AID 1259344; active means well fitted curve in the direction sought with a large enough effect; an effect the other way counts as inactive or inconclusive). In a few lines:
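Phospholipidosis is scored by imaging LipidTOX-stained pits in HepG2 cells exposed to compound for 24 h at 37 C; pit counts and integrated intensities per well and per cell serve as outputs.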
On the % scale 0 is the no-effect control and ±100 the full control effect.

Sequence of Estrogen receptor (Homo sapiens) (P03372 whole entry, looked up): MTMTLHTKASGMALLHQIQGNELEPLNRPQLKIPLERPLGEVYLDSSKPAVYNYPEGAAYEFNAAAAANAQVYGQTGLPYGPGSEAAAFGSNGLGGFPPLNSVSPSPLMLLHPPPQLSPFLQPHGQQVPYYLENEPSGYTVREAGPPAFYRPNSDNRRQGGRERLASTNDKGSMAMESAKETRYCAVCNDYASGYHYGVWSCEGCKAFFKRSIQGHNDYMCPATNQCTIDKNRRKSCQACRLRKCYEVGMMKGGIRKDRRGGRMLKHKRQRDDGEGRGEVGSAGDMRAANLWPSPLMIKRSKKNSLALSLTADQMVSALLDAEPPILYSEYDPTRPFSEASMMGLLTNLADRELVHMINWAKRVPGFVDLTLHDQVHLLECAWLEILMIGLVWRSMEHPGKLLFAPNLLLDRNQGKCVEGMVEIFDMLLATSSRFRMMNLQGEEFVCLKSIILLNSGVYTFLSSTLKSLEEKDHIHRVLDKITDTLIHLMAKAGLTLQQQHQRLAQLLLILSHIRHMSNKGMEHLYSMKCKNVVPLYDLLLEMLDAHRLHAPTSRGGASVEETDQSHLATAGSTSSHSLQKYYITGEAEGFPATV

`O=Cc1cc2ccccc2o1`: the Potency entry in assay [1], in assay [3], in [4], in assay [5], in [6] and in assay [7] was “inactive” each time. Further, the Potency result in assay [8], in [10], in assay [11], in [12], in assay [13] and in assay [14] was “inactive” each time. The molecule was classed as inactive in assay [2], in assay [9], in assay [15] and in assay [16].
As for `CN(C)CCCCl`, the Potency entry in assay [1], in assay [3], in assay [17], in assay [4], in assay [5] and in assay [8] was “inactive” throughout. Also, the Potency entry in assay [10], in assay [11], in [12], in [13] and in assay [14] was “inactive” in each case. Besides, the molecule was called inactive in [2], in assay [9], in assay [15] and in [16].
As to `CCCC(=O)OCCC(C)CCC=C(C)C` (stereo not given), the Potency result in [1], in [3], in assay [17], in assay [5], in [6] and in [8] was “inactive” each time. Further, the Potency result in [10], in assay [11], in assay [12] and in assay [14] was “inactive” throughout. For the same molecule, the outcome in assay [2], in [9] and in assay [15] was inactive.
`CCCCOC(=O)C(C)O` (stereo not given): the Potency result in assay [1], in [3], in assay [17], in assay [4], in [5] and in assay [7] was “inactive” throughout. For the same molecule, the Potency entry in assay [8], in assay [10], in assay [11], in [12], in assay [13] and in [14] was “inactive” in each case. For the same molecule, the outcome in [2], in [9], in assay [15], in [16] and in assay [18] was inactive.
In the case of `CCC(C)C(=O)OCCc1ccccc1` (stereo not given), the Potency entry in assay [1], in assay [3], in [17], in assay [4], in assay [6] and in [7] was “inactive” in each case. The Potency entry in assay [8], in assay [10], in assay [11], in [12], in [13] and in assay [14] was “inactive” each time. In addition, the molecule was called inactive in assay [2], in assay [9], in assay [15], in [16] and in assay [18].
With `CC(=O)Nc1ccc(OC(=O)c2ccccc2OC(C)=O)cc1`, the Potency entry in assay [1], in [3], in assay [17], in assay [4], in [6] and in assay [7] was “inactive” each time. Also, the Potency result in assay [8], in assay [10], in [13] and in [14] was “inactive” each time. Moreover, the result in [2], in [9], in [15], in assay [16], in assay [18] and in [19] was inactive.
Consider `OCCN1CCOCC1`, for which the Potency entry in [1], in [3], in assay [17], in assay [4], in assay [5] and in assay [7] was “inactive” each time. Besides, the Potency entry in assay [8], in [10], in [11], in [12], in assay [13] and in assay [14] was “inactive” in each case. In addition, the result in assay [2], in assay [9], in assay [15], in assay [16] and in assay [18] was inactive.
In the case of `CC12CCC(C1)C(C)(C)C2O` (stereo not given), the Potency in assay [1] was 1.95 µM (active); in assay [3], 2.19 µM (active); in [17], 2.19 µM (active); in assay [14], 1.95 µM (active). Also, the call in assay [2], in [9], in assay [15], in assay [16] and in assay [18] was inactive. Besides, the Potency result in [4], in assay [11] and in [13] was “inactive” throughout.
Turning to `CCn1cc(C(=O)O)c(=O)c2cnc(N3CCCC3)nc21`, the cytotoxicity increase in assay [1] was 3.06% [at 6.97 µM]; in assay [17], 2.25% [at 6.97 µM]; in [5], 4.33% [at 6.97 µM]; in assay [7], -0.981% [at 6.97 µM]; in assay [8], 0.169% [at 6.97 µM]; in assay [14], 3.53% [at 6.97 µM]. The activity change, negative = cytotoxic in [2] is -0.35% [at 6.97 µM]; in [9], 2.96% [at 6.97 µM]. Further, in assay [3], the cytotoxicity was 0.605% [at 6.97 µM]. Besides, the activity change, negative = cytotoxicity in assay [4] was 0.136% [at 6.97 µM]; in assay [10], 7.35% [at 6.97 µM]; in assay [11] it was 10.5% [at 6.97 µM]; in assay [13], -5.5% [at 6.97 µM]; in [15], -1.69% [at 8.39 µM]. Moreover, the activity change in assay [12] was 2.01% [at 6.97 µM, stronger effect = higher value]. Also, the viability change, negative = cytotoxic in assay [16] is 7.44% [at 8.39 µM]. In addition, in assay [19], the call was inactive.
